“And” between values parts separate entries of the source, which are not always exact repeats. Equal values may be shown once. About 83,000 compounds went through this panel and 20% of them were active in at least one assay; those are over-represented in the sample as a whole.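 In brief: 96-well plates, 48 h treatment, single concentration, percent growth endpoint.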 The source made the active and inactive calls. Rule for the calls: active = growth percent below 10; inactive = the rest.
Experiments:
Test in all cases: NCI-60 one-dose screen, 48 h (100 = growth as untreated, 0 = no growth, -100 = all killed)
Conditions in all cases: 10 µM unless noted
HCT-15 colon = test system: HCT-15 colon
HT29 colon = test system: HT29 colon
SNB-75 CNS = test system: SNB-75 CNS
SNB-19 CNS = test system: SNB-19 CNS
U251 CNS = test system: U251 CNS
PC-3 prostate = test system: PC-3 prostate
SK-MEL-5 melanoma = test system: SK-MEL-5 melanoma
UACC-62 melanoma = test system: UACC-62 melanoma
LOX IMVI melanoma = test system: LOX IMVI melanoma
SK-MEL-28 melanoma = test system: SK-MEL-28 melanoma
SK-MEL-2 melanoma = test system: SK-MEL-2 melanoma
EKVX NSCLC = test system: EKVX NSCLC
SN12C renal = test system: SN12C renal
UO-31 renal = test system: UO-31 renal
TK-10 renal = test system: TK-10 renal
ACHN renal = test system: ACHN renal
CAKI-1 renal = test system: CAKI-1 renal
A498 renal = test system: A498 renal
CCRF-CEM leukemia = test system: CCRF-CEM leukemia
MOLT-4 leukemia = test system: MOLT-4 leukemia

SMILES	growth (HCT-15 colon)	growth (HT29 colon)	growth (SNB-75 CNS)	growth (SNB-19 CNS)	growth (U251 CNS)	growth (PC-3 prostate)	growth (SK-MEL-5 melanoma)	growth (UACC-62 melanoma)	growth (LOX IMVI melanoma)	growth (SK-MEL-28 melanoma)	growth (SK-MEL-2 melanoma)	growth (EKVX NSCLC)	growth (SN12C renal)	growth (UO-31 renal)	growth (TK-10 renal)	growth (ACHN renal)	growth (CAKI-1 renal)	growth (A498 renal)	growth (CCRF-CEM leukemia)	growth (MOLT-4 leukemia)
COC(=O)c1nc(-c2ccc(C)cc2)oc1Sc1ccc(C)cc1	86.8% (inactive)	102% (inactive)	79.3% (inactive)	101% (inactive)	94.3% (inactive)	78.4% (inactive)	105% (inactive)	76.9% (inactive)	93.5% (inactive)	106% (inactive)	104% (inactive)	105% (inactive)	96% (inactive)	82.6% (inactive)	106% (inactive)	96.1% (inactive)	95% (inactive)	130% (inactive)	86.9% (inactive)	71.7% (inactive)
O=c1c2c([nH]c3ccccc13)CCCC2	94.8% (inactive) and 23.8% (inactive)	102% (inactive) and 2.59% (active)	33.5% (inactive)	102% (inactive) and 56.9% (inactive)	97.4% (inactive) and 24.3% (inactive)	85.3% (inactive) and 57.9% (inactive)	99.3% (inactive) and 37.5% (inactive)	89.6% (inactive) and 53.7% (inactive)	102% (inactive) and 37.3% (inactive)	106% (inactive) and 53.8% (inactive)	103% (inactive) and -12% (active)	103% (inactive)	95.8% (inactive) and 56.5% (inactive)	87.6% (inactive) and 50.4% (inactive)	104% (inactive) and 62.2% (inactive)	96.5% (inactive) and 57.9% (inactive)	98.6% (inactive) and 54.6% (inactive)	102% (inactive) and 49.1% (inactive)	–	83.4% (inactive) and 34.7% (inactive)
COc1ccccc1/C=C/C(=O)/C=C/c1ccccc1OC	-2.72% (active) and -27.6% (active)	-42.7% (active) and -16.4% (active)	45.2% (inactive) and 12.6% (inactive)	33.5% (inactive) and 38.5% (inactive)	-81% (active) and -40.1% (active)	0.508% (active) and 17% (inactive)	-89.4% (active) and -77% (active)	-61.6% (active) and -64.3% (active)	-60.1% (active) and -53.8% (active)	-58.9% (active) and -57.8% (active)	2.6% (active) and 1.3% (active)	12.6% (inactive)	-27.2% (active) and -3.57% (active)	-89.9% (active) and -54.9% (active)	-11.8% (active) and 0.143% (active)	-62.5% (active) and -84.2% (active)	17.5% (inactive) and 4.88% (active)	-48.3% (active) and 22.8% (inactive)	–	14.8% (inactive) and 12.1% (inactive)
O=S(=O)(Nc1cc(Sc2cccc3cccnc23)c(O)c2ccccc12)c1ccc(F)cc1	-42.9% (active)	-40.9% (active)	63.8% (inactive)	42.1% (inactive)	5.35% (active)	17% (inactive)	-40.2% (active)	-26.9% (active)	-60.7% (active)	-16.2% (active)	1.64% (active)	37.1% (inactive)	-15% (active)	-11.2% (active)	17.1% (inactive)	0.351% (active)	11.9% (inactive)	70.4% (inactive)	–	-18.4% (active)
COc1cc(N=Nc2ccc(O)c3ncccc23)c2ncccc2c1	27.5% (inactive)	44.5% (inactive)	41.9% (inactive)	47.6% (inactive)	16.5% (inactive)	32.4% (inactive)	43.1% (inactive)	6.71% (active)	4.79% (active)	42% (inactive)	61.3% (inactive)	65.8% (inactive)	68.6% (inactive)	16.6% (inactive)	69.2% (inactive)	4.47% (active)	17.3% (inactive)	74.9% (inactive)	–	6.75% (active)
O=C(/C=C\c1ccc(Cl)c(Cl)c1)c1ccccc1	65.6% (inactive) and 100% (inactive)	37.5% (inactive) and 88.8% (inactive)	98.5% (inactive) and 99.9% (inactive)	86.9% (inactive) and 98.4% (inactive)	85.3% (inactive)	98.8% (inactive) and 87.6% (inactive)	97.2% (inactive) and 101% (inactive)	91.7% (inactive) and 95.9% (inactive)	10.8% (inactive) and 91.5% (inactive)	102% (inactive) and 108% (inactive)	119% (inactive) and 109% (inactive)	89.3% (inactive)	96.1% (inactive) and 104% (inactive)	72.2% (inactive) and 84.2% (inactive)	80.6% (inactive) and 103% (inactive)	95.2% (inactive) and 105% (inactive)	96.7% (inactive) and 89.5% (inactive)	74.1% (inactive) and 77.3% (inactive)	–	77.4% (inactive) and 103% (inactive)
